Assay outcomes as filed in PubChem.
D1 potentiator – Potentiators of Human D1 Dopamine Receptor: qHTS | HEK293 TREx D1 cells, calcium flux, dopamine EC20 potentiation | potentiation, % at 10 µM | 360,000 tested, 0.036% active; in the data active means potentiation above about 30%
Target sequence (P21728 whole entry, looked up): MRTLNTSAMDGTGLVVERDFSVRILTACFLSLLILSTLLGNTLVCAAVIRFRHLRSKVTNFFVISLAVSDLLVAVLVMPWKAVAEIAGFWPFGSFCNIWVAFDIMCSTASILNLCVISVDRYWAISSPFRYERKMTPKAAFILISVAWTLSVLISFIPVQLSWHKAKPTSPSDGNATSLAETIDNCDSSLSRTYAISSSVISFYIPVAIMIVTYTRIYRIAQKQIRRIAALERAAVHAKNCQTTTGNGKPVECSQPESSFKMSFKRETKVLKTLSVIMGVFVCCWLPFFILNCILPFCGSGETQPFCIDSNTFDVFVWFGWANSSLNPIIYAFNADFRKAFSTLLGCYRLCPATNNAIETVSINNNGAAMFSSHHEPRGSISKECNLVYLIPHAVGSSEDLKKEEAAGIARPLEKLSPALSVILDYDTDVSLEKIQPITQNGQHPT
DRD3 agonist – qHTS of D3 Dopamine Receptor Agonist: qHTS. max activation, %. D3R DiscoveRx beta-arrestin cells, luminescence, 90 min. 410,000 tested, 0.58% active. D(3) dopamine receptor (Homo sapiens), P35462; in the data active means max activation above about 30%
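Cells at 1500/well, incubated overnight, then treated with pinned compounds (dopamine as control) for 90 min at 37 degrees C. DiscoveRx reagent added for 30 - 60 minutes at room temperature; luminescence read.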
DRD3 antagonist – qHTS of D3 Dopamine Receptor Antagonist: qHTS; D(3) dopamine receptor (Homo sapiens), P35462; D3R cells, DiscoveRx beta-arrestin luminescence, antagonist mode; stronger effect = lower value; max response, negative = inhibition, %; 360,000 tested, 2.5% active; AID 652054, 2013; in the data active means max response below about -50%; inconclusive means no clear call, values can overlap the other calls
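Cells expressing the human receptor were seeded at 1500 cells/well, incubated overnight at 37 degrees C in 5% CO2, then exposed to library compounds with dopamine controls for 90 minutes at 37 degrees C before luminescent detection.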
D1 antag – Antagonist of Human D 1 Dopamine Receptor: qHTS; 360,000 tested, 3.2% active; D(1A) dopamine receptor (Homo sapiens), P21728; activity change, negative = inhibition, % at 10 µM; HEK293 TREx D1 cells, calcium flux, dopamine EC80; stronger effect = lower value; in the data active means activity change below about -30%
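Allosteric or orthosteric antagonism assessed as attenuation of the calcium response to EC80 dopamine, added 180 s after compound, in induced HEK293 Trex D1 cells loaded with no-wash calcium dye.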
D1 agonist – Allosteric Agonists of the Human D1 Dopamine Receptor: qHTS | D(1A) dopamine receptor (Homo sapiens), P21728 | HEK293 T-REx D1 cells, calcium flux, agonist mode | activation, % at 2 µM | 360,000 tested, 1% active; in the data active means activation above about 30%
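Inducible HEK293 T-REx D1 cells, force-coupled to calcium signalling, were plated at 4000 cells/well with tetracycline and held overnight at 30 C. After no-wash calcium dye loading, compound-evoked calcium rise over 180 s flagged agonists.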
Of the large screens only hits and unclear results are named; the others gave an inactive call. Shown are actives, neighbours in structure and some others; about 6% of the full set was active somewhere.

c1ccc(CCN(Cc2ccccc2)C2CCN(C3CCCC3)CC2)cc1	DRD3 antagonist -65
CCOC(=O)[C@@H]1[C@H]2COc3cc(OC)ccc3[C@@H]2N2C(=O)N(c3ccc(C(F)(F)F)cc3)C(=O)[C@]12C	DRD3 agonist 46.3
Cc1ccc(-n2nnnc2CNC(=O)C(C)(C)C)cc1C	none (no result: DRD3 antagonist)
COc1ccc(C(=O)N2CCN(c3nc4c(C)c(Cl)ccc4s3)CC2)c(OC)c1	DRD3 agonist 34 (no result: DRD3 antagonist, D1 antag)
Cc1cc(C)c(NC(=O)Cn2c(=O)n(CCC(C)C)c(=O)c3cccnc32)c(C)c1	none (no result: DRD3 antagonist)
COc1ccc(-c2cc(C(=O)Nc3c(C)nn(Cc4ccc(C)cc4)c3C)no2)cc1OC	none (no result: DRD3 antagonist)
Cc1cccc(OCC(=O)NCC(=O)N/N=C/c2cc(Br)cc(Br)c2O)c1	DRD3 antagonist -81
CCN(CC)CCNC(=O)c1cc([N+](=O)[O-])c(N(C)C)cc1OC	DRD3 antagonist -92.7
COc1ccc2[nH]c(=O)c(CN(CCCN3CCOCC3)C(=O)NCc3ccccc3)cc2c1	D1 antag -37.1
CC1CCN(S(=O)(=O)c2ccc3ccccc3c2)CC1	none
Cc1c(C)n(C)c2ccc(C(=O)NCCCN3CCN(c4ccc(F)cc4)CC3)cc12	DRD3 antagonist -55.6
Cc1ccc(C)c(S(=O)(=O)c2nnn3c2nc(N2CCCCC2)c2sccc23)c1	none (no result: DRD3 antagonist)
Cc1ccc(Nc2ncnc3c2cnn3-c2ccccc2)c(C)c1	none (no result: DRD3 antagonist)
CCc1cccc(CC)c1NC(=O)C(Cc1ccccc1)NS(=O)(=O)c1cccc2nsnc12 (stereo not drawn)	none (no result: DRD3 antagonist)
COc1ccc(C(CNC(=O)COc2cccc(C)c2)N2CCCC2)cc1 (stereo not drawn)	DRD3 antagonist -76
CCOc1ccc(NC(=O)Cc2ccc(NC(=O)N3CCCCc4ccccc43)cc2)cc1	none (no result: DRD3 antagonist)
COc1cccc(C2NC(c3cccc(OC)c3O)C(C)C(=O)C2C)c1O (stereo not drawn)	DRD3 agonist 30.5
CCc1ccc(-n2nc(C)c3c(C(=O)Nc4cccc(C(F)(F)F)c4)cc(C)nc32)cc1	D1 antag -35 (no result: DRD3 antagonist)
CCc1ccccc1NC(=O)CN(Cc1ccccc1)S(=O)(=O)c1ccc2nc(C)sc2c1	none (no result: DRD3 antagonist)
C[C@H](CO)N1C[C@H](C)[C@@H](CN(C)C(=O)Nc2ccc(C(F)(F)F)cc2)Oc2c(NC(=O)Nc3ccccc3)cccc2C1=O	none (no result: D1 potentiator, D1 antag, D1 agonist)
O=C(C/C=N\OCc1ccc([N+](=O)[O-])cc1)Nc1ccccc1	none
N#C/C(=C/c1ccc(CNC(=O)C(=O)Nc2cc(Cl)cc(Cl)c2)o1)C(=O)NCc1cccnc1	D1 antag -63
Cc1cc(C)c(NC(=O)Cn2c(=O)n(Cc3ccco3)c(=O)c3ccc(C(=O)NC4CCCC4)cc32)c(C)c1	none (no result: DRD3 antagonist)
CCN(CC)c1ccc2cc(C(N)=O)c(=N)oc2c1	none
CCC1CCCCN1CCCNC(=O)c1ccc2c(c1)N(Cc1ccccc1F)C(=O)c1ccccc1S2(=O)=O (stereo not drawn)	none (no result: DRD3 antagonist)
O=C1CC(=O)OC(c2ccc([N+](=O)[O-])cc2)O1	DRD3 antagonist -86.6 (no result: D1 potentiator, D1 antag, D1 agonist)
CN(C)CCOc1ccc2ccccc2c1	none
COc1ccc(S(=O)(=O)Nc2ccc3c(c2)CCC3)cc1	none
CCc1ccc(-c2cc(C)no2)cc1S(=O)(=O)Nc1cc(C)on1	DRD3 antagonist -75
O=C(NC1CCCC1)c1cc(-c2cccs2)on1	D1 antag -42
CNCCCC1Sc2ccccc2Oc2ccccc21 (stereo not drawn)	DRD3 antagonist -74, D1 antag -42
N#Cc1c(-c2ccccc2)nc(-c2ccccc2)[nH]c1=O	DRD3 antagonist -58
CCN1CCN(Cc2ccc(NC(=O)CC3Oc4ccc(C)cc4NC3=O)cc2)CC1 (stereo not drawn)	none (no result: D1 potentiator)
O=C(N/N=C/c1c(O)ccc2ccccc12)c1cccnc1	D1 agonist 42
Cc1ccc(C)n1-c1ccc(C(=O)NC2CCN(Cc3ccccc3)CC2)cc1	DRD3 antagonist -52
NS(=O)(=O)c1ccc(NS(=O)(=O)c2ccc3c(c2)OCCO3)cc1	none
COc1ccc2nc3n(c(=O)c2c1)-c1ccc(Cl)cc1C(=O)NC3Cc1ccc(O)cc1 (stereo not drawn)	DRD3 agonist 44.2 (no result: D1 potentiator, D1 antag, D1 agonist)
COc1ccccc1N1CCN(CC(=O)Nc2ccc(CN3CCCCC3)cc2)CC1	DRD3 antagonist -65
Cc1cccc(NC(=O)C2CCCN(S(=O)(=O)c3c(C)n[nH]c3C)C2)c1 (stereo not drawn)	none (no result: DRD3 antagonist)
CCCCNC(=O)C1c2ccccc2OCC(=O)N1Cc1ccccn1 (stereo not drawn)	DRD3 antagonist inconclusive (no result: D1 potentiator, D1 antag, D1 agonist)
Cc1cc(C)n(-c2nc3ccccc3nc2Nc2cccc(C(F)(F)F)c2)n1	none (no result: DRD3 antagonist)
COC(=O)c1c(-c2ccc(Cl)cc2)noc1N1CCN(c2cccc(C(F)(F)F)c2)CC1	DRD3 agonist 95 (no result: DRD3 antagonist)
c1ccc(SCCOCCN2CCc3ccccc3C2)cc1	DRD3 antagonist -78.2, D1 antag -47.8
O=C(O)CC(CNS(=O)(=O)c1ccccc1)c1ccccc1 (stereo not drawn)	D1 antag -33
O=C(NCCN1CCC(n2c(=O)[nH]c3ccccc32)CC1)c1ccccc1	DRD3 antagonist -113 (no result: D1 potentiator, D1 antag, D1 agonist)
CC1(C(=O)CSc2nc3ccccc3[nH]2)CCC(=O)O1 (stereo not drawn)	none
CO[C@H]1C[C@H](O[C@H]2[C@H](C)O[C@@H](O[C@@H]3/C(C)=C/C[C@@H]4C[C@@H](C[C@]5(C=C[C@H](C)[C@@H](C6CCCCC6)O5)O4)OC(=O)[C@@H]4C=C(C)[C@@H](O)[C@H]5OC/C(=C\C=C\[C@@H]3C)[C@]54O)C[C@@H]2OC)O[C@@H](C)[C@@H]1O	none (no result: D1 potentiator, DRD3 antagonist, D1 antag, D1 agonist)
CC(C)Oc1ccc(/C=C(\C#N)C(=O)NC2CC2)cc1	none (no result: D1 potentiator, D1 antag, D1 agonist)
CCOC(=O)C1CCCN(S(=O)(=O)c2cc(-c3onc(C)c3C)ccc2OC)C1 (stereo not drawn)	none (no result: DRD3 antagonist)
COc1cccc(-c2ccnc3c(-c4ccc(F)cc4)c(C)nn23)c1	none (no result: DRD3 antagonist)
Cc1cc(C)cc(NC(=O)C(=O)NCC(c2ccc3c(c2)OCO3)N2CCOCC2)c1 (stereo not drawn)	none (no result: DRD3 antagonist)
COc1ccc(CCCc2nnc(SCC(=O)Nc3ccc(OC)cc3)o2)cc1	none
O=C(N/N=C/c1coc2ccccc2c1=O)c1ccc(Cl)cc1	none
Cc1cccc(N2CCN(C(=O)NC3CCCCC3)CC2)c1C	D1 antag -41, D1 agonist 33
CC(=O)Nc1cccc(NC(=O)c2ccc(COc3ccccc3)cc2)c1	D1 agonist 36 (no result: D1 potentiator)
